The values that follow are results of earlier work, collected in PubChem BioAssay AID977608.

In all, about 4,300 compounds went through this assay and about 4,300 (100%) were called active. No cut-off is given here; in the data, nearly all actives have IC50 up to about 1400 µM. So high a share suggests a set chosen from earlier hits. Some of the results follow. Where a SMILES comes first, the peptide text is derived from it. Square brackets hold non-standard residues; d marks the D form. Residues, ends and D or L forms follow the SMILES beside them. Peptide text beside a SMILES is read from it. * marks the point of attachment. Orn(CH(NH2)2) = NC(N)NCCC[C@H](N)C(=O)O; Abu = CC[C@H](N)C(=O)O; Dap = NC[C@H](N)C(=O)O; Propionyl = CCC(=O)*

This data set can be described thus: protein-ligand inhibition affinities from structures – PDB-derived complexes (AID 977608).

The IC50 is the concentration needed to halve the response being measured. For `COc1c(C(C)(C)C)cc(C2=CCC=NC2=O)c2ncc(N3CC[C@H](CNS(C)(=O)=O)C3)cc12`, the IC50 (literature IC50, protein: Hepatitis C Virus polymerase NS5B genotype 1b (BK), PDB entry 4mib) was 0.0002 µM (active).

With `COc1cc(-c2ccc(N3CCOCC3)cc2)cc(C)c1O`, the IC50 (literature IC50, protein: IRE1-alpha, PDB entry 4pl5) is 11 µM (active).

Consider `COc1cc(-c2ccc3c(c2)OCCN3C)cc(C)c1O`, for which the IC50 (literature IC50, protein: Serine/threonine-protein kinase/endoribonuclease IRE1-alpha, PDB entry 4pl4) is 5.4 µM (active).

Take `CN1CCC(C=N)(NC(=O)[C@H](CC2CCCCC2)NC(=O)N2CCOCC2)CC1`: where the note is “literature IC50, protein: human Cathepsin S, PDB entry 2r9m”, the IC50 was 0.0015 µM (active).

Consider `CN(C)CCNC1CCN2NC=C(c3cn[nH]c3)C2N1` (centres undefined), for which, where the note is “literature IC50, protein: Serine/threonine-protein kinase pim-1, PDB entry 4mbi”, the IC50 is 0.007 µM (active).

`Cc1ccc(C(=O)Nc2ccc(S(O)(O)O)c3cccc(S(O)(O)O)c23)cc1NC(=O)c1cccc([N+](=O)[O-])c1`: the IC50 (literature IC50, protein: mNV-RdRp, PDB entry 4nru) is 0.115 µM (active).

Take `CCCCCCCC(=O)O[C@@H]1[C@@H](OC(=O)[C@H](C)CC)[C@@H](C)[C@@H]2[C@H]1[C@@](C)(OC(C)=O)C[C@H](OC(=O)CCC)[C@@]1(O)[C@H]2O[C@@H](O)[C@@]1(C)O`: the IC50 (literature IC50, protein: Sarcoplasmic/endoplasmic reticulum calcium ATPase 1 (SERCA1a), PDB entry 3n5k) was 0.0002 µM (active).

For `O=C(Nc1cnn(-c2cccc(C(=O)Nc3cnn([C@H]4CCNC4)c3)c2)c1)Nc1ccccc1Cl`, for the setting “literature IC50, protein: Mitogen-activated protein kinase 10 JNK3, PDB entry 4whz”, the half-maximal inhibitory concentration (IC50) is 0.001 µM (active).

In the case of `Cc1nc2ccccc2[n+]([O-])c1C`, the IC50 (literature IC50, protein: Peroxiredoxin-1, PDB entry 4kw6) is 374 µM (active).

With `CC(C)C[C@@H]1NC(=O)c2c1c1c3ccccc3n(CCCCN)c1c1[nH]c3ccccc3c21`, the IC50 (literature IC50, protein: Proto-oncogene tyrosine-protein kinase Src, PDB entry 4mcv) is 0.0013 µM (active).

Turning to `O=C[N+](=O)CCC[P+](O)(O)O`, the IC50 is, setting by setting: (literature IC50, protein: E. coli 1-deoxy-D-xylulose 5-phosphate reductoisomerase (DXR), PDB entry 1onp) 0.03 µM (active); (literature IC50, protein: Oxidoreductase, PDB entry 3upy) 2.39 µM (active).

On to `NC(=O)C[C@@H]1NC(=O)C2(CCCCC2)NC(=O)C[C@@H](c2ccc(C[P+](O)(O)O)cc2)/C=C/C[C@@H](Cc2cccc3ccccc23)CNC1=O`, for which the 50% inhibitory concentration (IC50) (literature IC50, protein: growth factor receptor binding protein SH2 domain, PDB entry 1x0n) is 0.02 µM (active).

Take `CC(C)C1=CC2=C(C(O)C1=O)[C@@]1(C)CCCC(C)(C)[C@@H]1C(=O)C2` (some centres undefined): the IC50 (literature IC50, protein: Farnesyl pyrophosphate synthase HsFPPS-5, PDB entry 4p0v) is 1.2 µM (active).

Turning to `O=C(c1csc(-c2ccsc2)n1)n1ccc2ccccc21`, where the note is “literature IC50, protein: 3-OXOACYL-[ACYL-CARRIER-PROTEIN] REDUCTASE FABG, PDB entry 4bo6”, the IC50 was 0.18 µM (active).

As for H-ETFEHWWSQLLS-OH, the IC50 is, setting by setting: (literature IC50, protein: E3 ubiquitin-protein ligase Mdm2, PDB entry 3jzs) 0.008 µM (active); (literature IC50, protein: Human Protein Mdm4, PDB entry 3jzq) 0.11 µM (active).

For H-SDFEEFSLDDIEQ-OH, the IC50 (literature IC50, protein: ?-thrombin, PDB entry 1thr) was 4.2 µM (active).

As for `CC[C@H](C)[C@H](NC(=O)[C@H](Cc1ccccc1)NC(=O)[C@H](Cc1ccc(O)cc1)NC(=O)[C@H](CCC(=O)O)NC(=O)[C@@H](N)CCCCN)C(=O)O` (tested in a mixture with another compound) (H-KEYFI-OH), the IC50 (literature IC50, protein: HLA class I histocompatibility antigen, A-2 alpha chain HLA-A*0201, PDB entry 4u6x) is 0.414 µM (active).

Take H-LTFEHWWAQLTS-OH: the IC50 reads like this: (literature IC50, protein: E3 ubiquitin-protein ligase Mdm2, PDB entry 3jzr) 0.036 µM (active); (literature IC50, protein: Human Protein Mdm4, PDB entry 3jzp) 0.25 µM (active).

With `C#Cc1csc2c1NC(NC1CCCC1)=[N+](CC)C2O` (centres undefined), the concentration for half-maximal inhibition (IC50) (literature IC50, protein: High affinity cAMP-specific 3',5'-cyclic phosphodiesterase 7A PDE7A, PDB entry 4pm0) was 0.045 µM (active).

Turning to `N#Cc1ccc(-c2ccc(OCC(=O)O)cc2CN2CCN(c3ccccn3)CC2)cc1`, under “literature IC50, protein: PANTOTHENATE KINASE, PDB entry 4bfy”, the IC50 is 0.12 µM (active).

As for `CCc1c(N2CCOCC2=O)cccc1S(=O)(=O)N[C@@H](Cc1cc(-c2ccc(Cl)s2)on1)C(=O)N1CCC(OC)CC1`, the IC50 (literature IC50, protein: COAGULATION FACTOR X LIGHT CHAIN & COAGULATION FACTOR X, PDB entry 4btt) is 0.00143 µM (active).

For the compound `COCCOCCc1c(C)c2cc(OC)c(O)c(C)c2oc1=O`, the IC50 (literature IC50, protein: Serine/threonine-protein kinase/endoribonuclease IRE1-alpha, PDB entry 4pl3) was 0.29 µM (active).

For `Cc1cc(O)c(C(C)C)cc1N=O`, the IC50 (literature IC50, protein: Serine/threonine-protein kinase PLK1, PDB entry 4h71) is 35.6 µM (active).

On to `Oc1ccc(-c2nc(-c3ccc(F)cc3)c(-c3ccncc3)[nH]2)cc1`, for which, for the setting “literature IC50, protein: Bromodomain-containing protein 4 BRD4-1, PDB entry 4o77”, the IC50 is 2.5 µM (active).

For the compound `N#Cc1ccc(O)cc1F`, the IC50 (literature IC50, protein: M-phase inducer phosphatase 2 CDC25B, PDB entry 4wh7) was 5000 µM (active).

For the compound `CC(=O)N1CCC[C@H]([C@]2(Cc3cccc(Cl)c3)C(=O)Nc3cc(Cl)ccc32)C1`, the IC50 (literature IC50, protein: Humanized Xenopus E3 ubiquitin-protein ligase Mdm2, PDB entry 4lwt) is 3.9 µM (active).

For the compound `CCOc1c(I)cc(Cl)cc1CNCCCNC(=O)Nc1ccsc1`, the IC50 (literature IC50, protein: Trypanosoma brucei methionyl-tRNA synthetase, PDB entry 4mw7) was 10 µM (active).

With `OCc1cc(-c2cn[nH]c2-c2ccc(F)cc2)ccn1`, where the note is “literature IC50, protein: Casein kinase I isoform delta, PDB entry 4kbc”, the IC50 is 0.0142 µM (active).

With `COc1ccccc1-n1c(-c2cc(O)ccc2C)c[n+]2c3c(=O)[nH]c(=O)n(C)c3[nH]c12`, the IC50 (literature IC50, protein: EPH receptor A3, PDB entry 4gk2) is 0.0016 µM (active).

Take `O=C1CCN(c2cccc([N+](=O)[O-])c2)C(=O)N1`: under “literature IC50, protein: Bifunctional protein GlmU, PDB entry 4kpz”, the half-maximal inhibitory concentration (IC50) was 1950 µM (active).

Take `CCC(=O)NC[C@H](NC(=O)[C@@H](NC(=O)[C@@H]1CCCN1C(=O)[C@H](CCCNC(N)N)NC(=O)[C@H](CC(C)C)NC(=O)[C@@H](N)CCCCN)C(C)C)C(=O)N[C@@H](CCSC)C(=O)N[C@H](C(=O)N[C@@H](CCCNC(N)N)C(=O)N1CCC[C@H]1C(=O)N[C@@H](Cc1c[nH]c2ccccc12)C(=O)N[C@H](C(=O)N[C@@H](CCCNC(N)N)C(=O)O)C(C)C)C(C)C` (H-KL[Orn(CH(NH2)2)]PV[Dap](Propionyl)MV[Orn(CH(NH2)2)]PWV[Orn(CH(NH2)2)]-OH): for the setting “literature IC50, protein: E3 ubiquitin-protein ligase SIAH1 (T156C mutation), PDB entry 4i7c”, the IC50 was 0.006 µM (active).

`CC[C@H](NC(=O)[C@@H](NC(=O)[C@@H]1CCCN1C(=O)[C@H](CCCNC(N)N)NC(=O)[C@@H](N)CC(C)C)C(C)C)C(=O)N[C@@H](CCSC)C(=O)N[C@H](C(=O)N[C@@H](CCCNC(N)N)C(=O)N1CCC[C@H]1C(=O)N[C@H](C(=O)N[C@H](C(=O)O)C(C)C)[C@@H](C)O)C(C)C` (H-L[Orn(CH(NH2)2)]PV[Abu]MV[Orn(CH(NH2)2)]PTV-OH): the IC50 (literature IC50, protein: E3 ubiquitin-protein ligase SIAH1, PDB entry 4i7b) was 2 µM (active).

As for `CSCC[C@H](NC(=O)[C@@H]1CCCN1C(=O)CNC(=O)[C@H](CO[P+](O)(O)O)NC(=O)[C@H](Cc1ccc(O)cc1)NC(=O)[C@@H](NC(=O)[C@@H](N)CCCNC(N)N)[C@@H](C)O)C(=O)N[C@@H](CC(N)=O)C(=O)N[C@@H](CCCCN)C(=O)N[C@H](C(=O)O)C(C)C`, the IC50 (literature IC50, protein: HLA class I histocompatibility antigen, PDB entry 3bh9) is 0.117 µM (active).

Take `CCC(=O)NCCCC[C@H](NC(=O)[C@@H]1CCCN1C(=O)[C@H](CCCNC(N)N)NC(=O)[C@@H](NC(=O)[C@H](CCSC)NC(=O)[C@H](C)NC(=O)[C@@H](NC(=O)[C@@H]1CCCN1C(=O)[C@H](CCCNC(N)N)NC(=O)[C@H](CC(C)C)NC(=O)[C@H](CCCCN)NC(C)=O)C(C)C)C(C)C)C(=O)N[C@H](C(=O)N[C@@H](CCCNC(N)N)C(=O)O)C(C)C` (Ac-KL[Orn(CH(NH2)2)]PVAMV[Orn(CH(NH2)2)]PK(Propionyl)V[Orn(CH(NH2)2)]-OH): the IC50 (literature IC50, protein: E3 ubiquitin-protein ligase SIAH1, PDB entry 4i7d) was 0.1 µM (active).

For the compound `CC(C)C[C@H](NC(=O)[C@H](CC(C)C)NC(=O)[C@H](CC(C)C)NC(=O)[C@H](CCCCN)NC(=O)[C@H](CCCCN)NC(=O)[C@H](CC(C)C)NC(=O)[C@H](CC(C)C)NC(=O)[C@H](CO)NC(=O)[C@@H]1CCCN1)C(=O)N[C@@H](C)C(=O)N1CCC[C@H]1C(=O)N[C@@H](C)C=O` (H-PSLLKKLLLAPA-aldehyde), the IC50 (literature IC50, protein: PPARgama, PDB entry 3cs8) was 1.7 µM (active).

As to `CC(C)C[C@H](NC(=O)[C@@H](O)CC(=O)O)C(=O)NCCCCNC(N)N`, the half-maximal inhibitory concentration (IC50) (literature IC50, protein: Streptopain, PDB entry 4d8e) was 0.098 µM (active).
